In PubChem BioAssay AID720579 (National Center for Advancing Translational Sciences (NCATS), 2013) one finds Potency data, which are given here for 64 compounds.

Among all 310,000 compounds or so, about 1,900 (0.61%) were called active. A call without a number means that no potency is given here. Another 8% or so got no clear call; they are omitted. The sample holds actives, similar compounds and a random draw of the others, so the mix is not that of the screen. Calls follow the shape of the full dose curve; tested in A549 cells.
Potency is read from the fitted curve at half-maximal effect.

This assay in a line: qHTS for Stage-Specific Inhibitors of Vaccinia Orthopoxvirus: mCherry Reporter Primary qHTS. Also: nearly all actives have a fitted effect of over 35% in size. The note with it: Vaccinia virus mCherry reporter infection, fluorescence; series mostly up to 36.5 µM. In general terms: Quantitative high-throughput screening tests each substance at several concentrations.
In the case of `Nc1nonc1-n1nnc(C(=O)N/N=C/c2cc(Br)ccc2O)c1CSC1=NCCS1`, the Potency is 7.08 µM (active). As for `COC(=O)Cc1ccc(Oc2ncc(C(F)(F)F)cc2Cl)cc1`, the Potency result was “inactive”.

Take `CC1Cc2ccccc2N1S(=O)(=O)c1ccc(Cl)nc1` (centres undefined): the Potency was 15.8 µM (active). Regarding `Cc1cccc(C(=O)C(O)(c2ccccc2)C2CCCCC2=O)c1` (centres undefined), the Potency result is “inactive”. Consider `CCc1nc2ccc(C(=O)Nc3cc(-c4ccccc4)ccc3OC)cn2c1N(CC)CC(=O)N(C)C`, for which the Potency result is “inactive”. Consider `CC1(C)OC(=O)C2=C(C[C@@H](C3CCCCC3)O[C@@H]2c2ccc(Cl)cc2)O1`, for which the Potency result is “inactive”. Turning to `Cc1ccc(S(=O)(=O)N2CCN(c3ncnc4ccccc34)CC2)cc1`, the Potency entry was “inactive”.

Regarding `CCCCN(C(C)=O)c1ccc2c(c1)C1CC2CCN1Cc1ccccc1` (centres undefined), the Potency result was “inactive”. `Cc1sc(NC(=O)C2=COCCO2)c(C#N)c1C`: the Potency result was “inactive”. Regarding `O=C(NCc1cccc(C(F)(F)F)c1)c1ccc2sc(COCCO)nc2c1`, the Potency result is “inactive”. `O=C(N/N=C/c1ccc2c(c1)OCO2)c1ccc(Cn2cc([N+](=O)[O-])cn2)o1`: the Potency result is “inactive”. Consider `C=C1C=C(C(F)F)n2ncc(C(=O)NCCc3ccccc3OC)c2N1`, for which the Potency entry is “inactive”.

In the case of `CC1(C(=O)Nc2cccc(Oc3ccccc3)c2)CCN1Cc1ccccc1Cl` (centres undefined), the Potency entry was “inactive”. `O=C(Nc1ccc2c(c1)OCCO2)C(C1CC1)N1CCC(Cc2ccccc2)CC1` (centres undefined): the Potency entry is “inactive”. For `OC(c1ccccc1)c1nc(-c2cnc3ccccc3c2)cs1` (centres undefined) the value was “inactive”. As for `CN(C)c1ccc(C=Nc2ccc(/C=C/c3ccnc4ccccc34)cc2)cc1`, the Potency result is “inactive”. Take `O=C(Cc1c(F)cccc1Cl)Nc1ncc([N+](=O)[O-])s1`: the Potency result was “inactive”.

As to `COc1cccc(C(=O)Nc2nc3ccc(S(C)(=O)=O)cc3s2)c1`, the Potency result was “inactive”.

Take `CC=CCn1c(SCCCc2ccccc2)nc2c1c(=O)[nH]c(=O)n2C`: the Potency entry was “inactive”. Take `O=C(C[C@H]1C[C@H](C(=O)N2CCOCC2)[C@@]2(CCC3CCCC3)c3[nH]c4ccc(Cl)cc4c3CCN2C1=O)NCc1ccco1`: the Potency is 7.08 µM (active). As to `Nc1ncn(C2OC(CO)C(O)C2O)c(=O)n1` (centres undefined), the Potency was 10 µM (active).

On to `COc1ccc(-c2nnc(-c3ccc4ccccc4c3)o2)cc1`, for which the Potency result is “inactive”. With `CN1CCN(c2ccc3c(c2)OC[C@H](Cc2ccccc2)NS3(=O)=O)CC1`, the Potency result is “inactive”. In the case of `NC(=O)Nc1ccc(/C=C/c2ccnc3ccccc23)cc1`, the Potency result was “inactive”. Next, `Cc1ccccc1S(=O)(=O)NC(=O)C1(C)CCN1C(=O)C1(c2ccccc2)CCCC1` (centres undefined): “inactive”; `Cc1c(Cl)c([N+](=O)[O-])nn1CCCC(=O)Nc1cc(Cl)ccc1Cl`: “inactive”. As for `Cc1nc2ccccc2cc1C(=O)N/N=C/c1ccc([N+](=O)[O-])cc1`, the Potency result is “inactive”. For the compound `CC(=O)Nc1ccc(C=CC(=O)c2ccc([N+](=O)[O-])cc2)cc1`, the Potency result was “inactive”. For `COc1ccc2sc(-c3ccc(S(C)(=O)=O)cc3)c(C#Cc3cncn3C)c2c1` the value was “inactive”; for `OCC(O)C(O)C(O)C(O)C=Nc1ccc(/C=C/c2ccnc3ccccc23)cc1` (centres undefined), “inactive”.

Take `OCCN1CCN(c2ncnc3c2ncn3[C@H]2CN(Cc3ccco3)C[C@@H](CO)O2)CC1`: the Potency result was “inactive”. For `CC1(C(=O)NCC2CCOCC2)Cc2c(-c3cccc(C(N)=O)c3)ccnc2O1` (centres undefined) the value was “inactive”. For the compound `CCN(CC)C(=O)C(C)N1c2cccc3cccc(c23)S1(=O)=O` (centres undefined), the Potency result is “inactive”. Turning to `CCOC(=O)[C@]12CCCC=C1N(CCC1=CCCCC1)C(=O)[C@H](CC(=O)NCCCOC)C2`, the Potency result is “inactive”.

Consider `Cc1cc2nc(-c3ccc(Cl)cc3)c(Cc3cccc(F)c3)n2c(C)c1Br`, for which the Potency entry was “inactive”. Next, `Cc1cc(NC(=O)CSc2nc3c(cc2C#N)CCCCC3)no1`: “inactive”; `CCc1ccc2c(c1)C1(NN=C(c3ccccc3)S1)C(=O)N2` (centres undefined): 14.1 µM (active); `CC(=O)C1=CCC(c2ccccc2)N(S(=O)(=O)c2ccc(C)cc2)C1` (centres undefined): “inactive”. Take `CC(=O)NCCNC(=O)c1cc(-c2cccc3ccccc23)nc2ccccc12`: the Potency entry was “inactive”. For `O=C(c1ccccc1)N1CCN(c2cc(-c3ccccc3)nc3cc(-c4cccc(Cl)c4)nn23)CC1` the value was “inactive”; for `Cc1ccsc1C(=O)N/N=C/c1ccc([N+](=O)[O-])cc1`, “inactive”; for `O=C(CC(CC(=O)c1ccccc1)c1ccco1)c1ccccc1`, “inactive”. For `C=CC(=O)Nc1ccc(Nc2ccnc(Nc3ccc(N4CCN(C)CC4)cc3)n2)cc1`, the Potency was 5.01 µM (active). Turning to `O=C(C1CC(=O)N(c2ccc(F)cc2)C1)N1CCN(c2ccccc2)CC1` (centres undefined), the Potency entry was “inactive”. Turning to `COc1ccc(Cn2c(=O)[nH]c3cc(C(=O)N4CCN(C(=O)c5ccco5)CC4)ccc3c2=O)cc1`, the Potency result was “inactive”. On to `CCCC[C@@H]1CN=C(N)N1CCc1cc(C(F)(F)F)cc(C(F)(F)F)c1`, for which the Potency is 11.2 µM (active). Next, `CC1(Oc2ccc(Cl)cc2)CCN(Cc2csc3ccccc23)C1` (centres undefined): “inactive”. Consider `CCOc1ccc(-n2c(O)c(/C=N/Nc3nc(C)cc(C)n3)c3ccccc3c2=O)cc1`, for which the Potency result is “inactive”. Regarding `COc1ccc(-c2ccc(C(=O)NC(C)C)c3occc23)c(C)c1`, the Potency result was “inactive”. Regarding `CCc1nc2ccc(C(=O)NC3CCN(Cc4ccccc4)CC3)cn2c1N(CC)CCOC`, the Potency result is “inactive”. For `CCC(c1nc2ccccc2[nH]1)n1c(=O)c(-c2cccs2)nc2ccccc21` (centres undefined) the value was “inactive”; for `COc1ccc(NS(=O)(=O)c2ccc3oc(SCC(N)=O)nc3c2)cc1`, 3.55 µM (active). For `COC(=O)N/N=C/c1ccc(/C=N/NC(=O)OC)cc1`, the Potency result is “inactive”. With `Nc1nc(SCc2ccc([N+](=O)[O-])cc2)c2ncn(C3OC(CO)C(O)C3O)c2n1` (centres undefined), the Potency result was “inactive”. In the case of `Cc1ccc(SCc2c(C(=O)N/N=C/C3CC=CCC3)nnn2-c2nonc2N)cc1` (centres undefined), the Potency entry was “inactive”. For `CCc1oc(-c2ccc(OC)cc2)c(C(=O)OCCCCCO)c1C(C)OCCO` (centres undefined), the Potency result is “inactive”. Next, `CCc1nc2c(OCc3ccc(C(=O)OC)cc3)cccn2c1N(C)C(=O)C(C)C`: “inactive”; `S=C(NCc1cccnc1)Nc1ccc(Cl)cc1Cl`: “inactive”; `O=C(C1CC(=O)N(C2CCCC2)C1)N1CCN(c2cccc(C(F)(F)F)c2)CC1` (centres undefined): 10 µM (active). In the case of `CN(O)C(=S)c1ccccc1`, the Potency was 14.1 µM (active). For `Cc1ccc(C)c(S(=O)(=O)N2CCN(c3ncnc4sccc34)CC2)c1`, the Potency was 7.08 µM (active).

On to `COc1ccc(Cl)cc1NC(=O)CN(C)C(=O)c1cn(-c2ccccc2)nc1-c1cccs1`, for which the Potency entry is “inactive”. For the compound `c1ccc(-c2nccc(-c3ccc(-n4cnc5ccccc54)cc3)n2)nc1`, the Potency was 11.2 µM (active). With `Cc1cc(Cl)ccc1-c1nc(NCCN(C)C)nc2ccsc12`, the Potency entry is “inactive”.
